PubChem BioAssay (NCI)
This is part of a sample that, as a whole, favours compounds with a hit. Of some 83,000 tested, about 20% had one in any assay.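 Method: cells in 96-well plates; compound added at one concentration; 48 h incubation; percent growth measured; values under 10 scored active.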 A number with no mark means an inactive call. The source made the active and inactive calls.

Experiments:
Assay in all cases: NCI-60 one-dose screen, 48 h (100 = growth as untreated, 0 = no growth, -100 = all killed)
Details in all cases: 10 µM unless noted
HCT-15 colon = tested on: HCT-15 colon
HT29 colon = tested on: HT29 colon
SNB-75 CNS = tested on: SNB-75 CNS
SNB-19 CNS = tested on: SNB-19 CNS
U251 CNS = tested on: U251 CNS
PC-3 prostate = tested on: PC-3 prostate
SK-MEL-5 melanoma = tested on: SK-MEL-5 melanoma
UACC-62 melanoma = tested on: UACC-62 melanoma
LOX IMVI melanoma = tested on: LOX IMVI melanoma
SK-MEL-28 melanoma = tested on: SK-MEL-28 melanoma
EKVX NSCLC = tested on: EKVX NSCLC
SN12C renal = tested on: SN12C renal
UO-31 renal = tested on: UO-31 renal
TK-10 renal = tested on: TK-10 renal
ACHN renal = tested on: ACHN renal
CAKI-1 renal = tested on: CAKI-1 renal
A498 renal = tested on: A498 renal
CCRF-CEM leukemia = tested on: CCRF-CEM leukemia
MOLT-4 leukemia = tested on: MOLT-4 leukemia

SMILES	growth (HCT-15 colon)	growth (HT29 colon)	growth (SNB-75 CNS)	growth (SNB-19 CNS)	growth (U251 CNS)	growth (PC-3 prostate)	growth (SK-MEL-5 melanoma)	growth (UACC-62 melanoma)	growth (LOX IMVI melanoma)	growth (SK-MEL-28 melanoma)	growth (EKVX NSCLC)	growth (SN12C renal)	growth (UO-31 renal)	growth (TK-10 renal)	growth (ACHN renal)	growth (CAKI-1 renal)	growth (A498 renal)	growth (CCRF-CEM leukemia)	growth (MOLT-4 leukemia)
O=C(Cc1ccc(/C=C/C(=O)c2ncc[nH]2)cc1)Nc1ccc(S(F)(F)(F)(F)F)cc1	34.2%	-25.7% (active)	72.8%	75.9%	37%	58.9%	98.4%	86.7%	-59% (active)	100%	96.9%	80.3%	60.7%	107%	95.8%	81.7%	88.3%	41.9%	53.4%
O=C(Cn1cncn1)Nc1ccc(-c2nc3ccccc3s2)cc1	101%	105%	92.1%	93%	90%	85.8%	86.7%	95.2%	99.3%	111%	90.2%	95.1%	76.9%	106%	110%	93.8%	88.4%	105%	91.9%
Cc1ccc(NC(=O)Nc2ccc(Nc3ncnc4sc5c(c34)CCOC5)cc2)cc1Cl	106%	81.2%	69.8%	103%	87.7%	81.2%	95%	95.4%	97.3%	111%	110%	102%	78.6%	103%	94.6%	91.7%	90.4%	90.3%	88.9%
O=C1C=CC2(NN=C(c3ccccc3)N2c2cccc(Cl)c2)C(Cl)=C1 (centres undefined)	79.6%	87.8%	82%	94.3%	84.6%	58.3%	91.8%	44.3%	71.2%	111%	67.5%	84.4%	51.5%	100%	63.7%	79.8%	83.4%	41.6%	39.2%
Cc1ccc(NC(=O)c2ccc(CN3CCN(C)CC3)cc2)cc1Nc1nc(-c2cccnc2)cs1	16.1%	6.04% (active)	64.8%	46.3%	6.69% (active)	35.9%	-0.29% (active)	58.4%	-27.3% (active)	-10.3% (active)	48.3%	74%	82.9%	88.3%	48.3%	78%	64.8%	11.8%	5.98% (active)
CCCNC(=O)c1cn2ncnc(Nc3cc(C(=O)NC4CC4)ccc3C)c2c1C	87.2%	81.9%	74.6%	70.7%	77.2%	74.3%	38.2%	49.1%	40.1%	30.1%	87.2%	88.4%	45.2%	104%	58.6%	67.6%	56.9%	73.9%	92.6%
COc1cc(N2CCC(N(C)C)CC2)ccc1Nc1ncc(Cl)c(Nc2ccccc2P(C)(C)=O)n1	7.34% (active)	-4.74% (active)	-82.5% (active)	14.9%	5.24% (active)	26%	16.5%	16%	-60.3% (active)	49.4%	20%	1.55% (active)	-81.2% (active)	-43.9% (active)	1.69% (active)	-60.9% (active)	-70% (active)	10.4%	13.4%
COC(=O)N[C@@H](C)CNc1nccc(-c2cn(C(C)C)nc2-c2cc(Cl)cc(NS(C)(=O)=O)c2F)n1	53.6%	7.99% (active)	51.8%	108%	87.2%	90.7%	51.4%	-11% (active)	37.5%	-0.756% (active)	63.1%	66.9%	16.9%	52%	28%	34.2%	31.9%	89.8%	67.4%
COc1ccc(C(=O)N2c3ccccc3Sc3ccccc32)c(F)c1	27.3%	5.07% (active)	-11.3% (active)	35.8%	33.6%	29.8%	15.7%	22.6%	40.3%	58.9%	44%	60.8%	49.2%	44.5%	48.4%	45.3%	2.13% (active)	17%	27.1%
O=C(NOC[C@H](O)CO)c1ccc(F)c(F)c1Nc1ccc(I)cc1F	53%	7.15% (active)	59.9%	49.1%	38.6%	92.8%	42.5%	-10.7% (active)	23.1%	-2.06% (active)	57.6%	49.5%	24.6%	41.4%	47.6%	34.3%	-19.9% (active)	83.7%	66.6%
Cc1c(NC(=O)OC[C@@H]2COCCN2)cn2ncnc(Nc3ccc4c(cnn4Cc4cccc(F)c4)c3)c12	4.13% (active)	-6.28% (active)	-70.7% (active)	6.8% (active)	-6.22% (active)	9.24% (active)	-46.4% (active)	-14.7% (active)	-11% (active)	-10.1% (active)	4.4% (active)	0.74% (active)	-40.5% (active)	-7.43% (active)	-0.373% (active)	-2.81% (active)	-68.8% (active)	6.97% (active)	1.8% (active)
COC(=O)c1ccc2c(C(=Nc3ccc(N(C)C(=O)CN4CCN(C)CC4)cc3)c3ccccc3)c(O)[nH]c2c1	65.9%	8.01% (active)	18%	67.9%	45.4%	67.9%	68%	90.2%	33.6%	74.5%	94%	44.8%	9.57% (active)	46.5%	48.8%	51.8%	21.7%	40.4%	50.5%
Cc1nc2cc(-c3nn(C(C)C)c4ncnc(N)c34)ccc2o1	1.74% (active)	-8.06% (active)	-70.1% (active)	-4.62% (active)	-15.3% (active)	3% (active)	-49.2% (active)	-53% (active)	-21.1% (active)	-34.3% (active)	-10.3% (active)	1.14% (active)	-35.7% (active)	-47% (active)	-13.4% (active)	-36.7% (active)	-55.5% (active)	6.03% (active)	-8.69% (active)
CCn1cc(-c2ccnc3[nH]c(-c4cccc(CN(C)C)c4)cc23)c(-c2ccc(NC(=O)N(C)C)cc2)n1	24.6%	-7.89% (active)	-52.6% (active)	55%	38.2%	30.6%	37.5%	39.9%	-76.9% (active)	45.2%	55.4%	24.1%	-10.7% (active)	44.3%	15.4%	6.96% (active)	-34.1% (active)	4.15% (active)	7.17% (active)
C[C@H](NC(=O)c1c(N)nn2cccnc12)c1cc2cccc(C#Cc3cnn(C)c3)c2c(=O)n1-c1ccccc1	10.6%	2.38% (active)	-6.15% (active)	39.3%	16.7%	18.9%	44%	15.6%	7.86% (active)	45.5%	33.9%	40.6%	10.6%	-9.96% (active)	20.7%	21.3%	-24.3% (active)	13.8%	-4.98% (active)
O=C(Nc1cccc([N+](=O)[O-])c1)c1ccc(Cl)c(Cl)c1	93.2%	78.3%	-2.87% (active)	53.5%	62.4%	60.7%	89.4%	74.4%	63.6%	53.5%	66.4%	67.9%	95.4%	49.9%	49.8%	86.4%	79.9%	82.7%	85.9%
